We go through eight compounds from PubChem BioAssay (Tox21).

A number with no mark means an inactive call. Results filed as inconclusive are left out. The source made the active and inactive calls. Unless noted, the call rests on the fitted dose curve; in most records, active means well fitted curve in the direction sought with a large enough effect in the repeat runs; inconclusive means weak or mixed curves; inactive means no such curve, though single readings can be large; an effect the other way counts as inactive or inconclusive.

A short description of test [1]: qHTS assay to identify small molecule agonists of the hypoxia (HIF-1) signaling pathway - cell viability counter screen (AID 1224844; calls by dose curve; further: nearly all actives have a fitted effect of over 50% in size). In a few lines:
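Multiplexed with the HRE beta-lactamase assay, this viability read used CellTiter-Glo luminescence (30 min, RT) on HRE-bla ME-180 cells treated 17 hrs with compounds in 0.5% dialyzed FBS medium.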
On the technique in general: Quantitative high-throughput screening tests each substance at several concentrations.

A short description of test [2]: qHTS assay to identify small molecule agonists of H2AX (AID 1224845; active means well fitted activation curve with a large enough effect in the signal ratio in the repeat runs, not every such curve was filed as active; the % refers to the signal ratio). In a few lines:
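Wild-type CHO-K1 cells, plated overnight, exposed 3hr at 37C to 15 concentrations (0.76% DMSO final). Lysed, then HTRF anti-pH2AX (S139) cryptate and anti-H2AX-d2 antibodies, 24 hr room temperature; 665/620 nm emission read.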

Test [3] can be described thus: qHTS assay to identify small molecule agonists of H2AX - cell viability counter screen (AID 1224847; calls by dose curve; further: top concentration of the series differs between compounds; nearly all actives have a fitted effect of over 30% in size). The method in brief: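 For this counter screen, overnight-attached CHO-K1 cells received test compounds (15 concentrations, 0.76% DMSO final); 3 hr later at 37C, CellTiter-Glo reagent was added and luminescence recorded after 30 min at room temperature.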
The nature of test [4]: qHTS RealTime-Glo MT Cell Viability Assay in HepG2 cells - 24 hour (AID 1224867). Further: nearly all actives have a fitted effect of over 50% in size. In a few lines:
(§1)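 Cells + NanoLuc/prosubstrate dispensed (600 cells/well) → 5 h at 37 C/5% CO2 → compounds in DMSO transferred → 40 h incubation at 37 C, luminescence read at 0, 8, 16, 24, 32, 40 h.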

A short description of test [5]: qHTS RealTime-Glo MT Cell Viability Assay in HEK293 cells - 32 hour (AID 1224868). Further: top concentration of the series differs between compounds; nearly all actives have a fitted effect of over 50% in size. The method in brief: (§2)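 Tox21 10K qHTS, HEK293, 600 cells/well, RealTime-Glo reagent co-dispensed with cells; 5 h preincubation, compound by pintool, 37 C, luminescence at 0–40 h.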
Test [6] in a line: A CellTox Green Cytotoxicity Assay to monitor cytotoxicity in HEK293 cells - 0 hour (AID 1224869). Further: nearly all actives have a fitted effect of over 50% in size. In a few lines: (§3)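 Seeding of HEK293 cells together with cytotoxicity dye preceded a 5 h incubation at 37 C/5% CO2. Test compounds in DMSO were then added and fluorescence monitored across 40 h.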
The nature of test [7]: A CellTox Green Cytotoxicity Assay to monitor cytotoxicity in HEK293 cells - 40 hour (AID 1224871). Further: nearly all actives have a fitted effect of over 45% in size. In a few lines:
as §3

Test [8] can be described thus: qHTS RealTime-Glo MT Cell Viability Assay in HEK293 cells - 16 hour (AID 1224872). In a few lines:
as §2

Test [9] in a line: qHTS RealTime-Glo MT Cell Viability Assay in HEK293 cells - 40 hour (AID 1224874). Further: nearly all actives have a fitted effect of over 50% in size. Particulars: RealTime-Glo luminescence; max response: hits give low values. In a few lines: (§4)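 Tox21 screen in HEK293 using RealTime-Glo MT chemistry, with cells and reagent co-dispensed. Luminescence proportional to viable cell number was captured at intervals during 40 h compound exposure at 37 C.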

The nature of test [10]: qHTS RealTime-Glo MT Cell Viability Assay in HepG2 cells - 32 hour (AID 1224877). Further: nearly all actives have a fitted effect of over 55% in size. In a few lines:
as §1

Test [11] is described as follows: A CellTox Green Cytotoxicity Assay to monitor cytotoxicity in HepG2 cells - 24 hour (AID 1224878). Further: nearly all actives have a fitted effect of over 45% in size. Further: potency means the concentration at half of the fitted maximal effect. The method in brief: (§5)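 Nonlytic assay: viable cells exclude the dye, so fluorescence scales with cell death. HepG2 at 600 cells/well, compounds added after 5 h, signal read across 40 h.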
Test [12] in a line: A CellTox Green Cytotoxicity Assay to monitor cytotoxicity in HepG2 cells - 40 hour (AID 1224879). Further: nearly all actives have a fitted effect of over 40% in size. Further: potency means the concentration at half of the fitted maximal effect. In a few lines: as §5
Test [13] can be described thus: qHTS RealTime-Glo MT Cell Viability Assay in HEK293 cells - 0 hour (AID 1224880). Further: nearly all actives have a fitted effect of over 45% in size. Further: potency means the concentration at half of the fitted maximal effect. In a few lines:
as §4

Test [14] can be described thus: qHTS RealTime-Glo MT Cell Viability Assay in HepG2 cells - 40 hour (AID 1224870). Further: nearly all actives have a fitted effect of over 50% in size. The method in brief: (§6)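 HepG2 cells (600/well) mixed with RealTime-Glo MT reagent, settled 5 h at 37 C/5% CO2 before compound addition. Nonlytic NanoLuc luminescence from viable-cell prosubstrate reduction read repeatedly during 40 h treatment at 37 C.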
Test [15] is described as follows: qHTS RealTime-Glo MT Cell Viability Assay in HepG2 cells - 8 hour (AID 1224873). Further: nearly all actives have a fitted effect of over 55% in size. The method in brief:
as §6

Test [16] in a line: A CellTox Green Cytotoxicity Assay to monitor cytotoxicity in HEK293 cells - 24 hour (AID 1224875). Further: nearly all actives have a fitted effect of over 45% in size. In a few lines: as §3
Test [17] is described as follows: A CellTox Green Cytotoxicity Assay to monitor cytotoxicity in HepG2 cells - 16 hour (AID 1224876). Further: nearly all actives have a fitted effect of over 45% in size. Further: potency means the concentration at half of the fitted maximal effect. The method in brief: as §5
Test [18] in a line: qHTS assay to identify small molecule agonists of the estrogen related receptor (ERR) signaling pathway from Tox21 library (AID 1224849; calls by dose curve; further: nearly all actives have a fitted effect of over 15% in size). Particulars: ERR reporter cell line, ONE-Glo luciferase, 18 h; at 92.4 µM (top of the series) unless noted. The method in brief:
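Six hours post-seeding at 37 C/5% CO2, ERR cells receive DMSO-solubilised compounds; after 18 h at 37 C, ONE-Glo reagent is applied and luminescence recorded.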
On the % scale 0 is the no-effect control and ±100 the full control effect.

In the case of `OCCC1CCCCN1` (stereo not given), the Potency entry in test [1], in test [2], in test [3], in test [4], in test [5] and in test [6] was “inactive” in each case. Moreover, the Potency entry in test [7], in [8], in test [10], in [11], in test [12] and in test [13] was “inactive” each time. In addition, the max response in [9] is -19.6%.
In the case of `CCC(C)N(C)C(=O)c1cc2ccccc2c(-c2ccccc2Cl)n1` (stereo not given), the Potency result in test [1], in [2], in [3], in [4], in test [6] and in test [14] was “inactive” in each case. Further, the Potency entry in [7], in [15], in [16], in test [17] and in test [10] was “inactive” each time. The Potency in [11] was 25.2 µM (active); in test [12] it was 28.2 µM (active); in test [13], 31.7 µM (active).
Take `CN1CCC[C@@H]1c1cccnc1`: the Potency entry in [1], in [2], in test [3], in test [4], in test [5] and in test [6] was “inactive” each time. The Potency result in test [7], in test [8], in test [15], in test [10], in test [11] and in test [12] was “inactive” each time. Moreover, the Potency result in test [13] was “inactive”. In addition, the max response in test [9] is 7.25%.
Turning to `O=[N+]([O-])c1cccc(Cl)c1Cl`, the Potency entry in test [1], in test [2], in test [3], in test [4], in test [5] and in test [6] was “inactive” throughout. Besides, the Potency entry in test [14], in [8], in test [17], in test [10], in test [11] and in test [12] was “inactive” throughout. The activity change, positive = activation in test [18] was 2.5%. Besides, the max response in [9] is -16.4%.
For the compound `O=S1(=O)c2cccc3cccc(c23)N1CCCN1CCN(c2ccc(F)cc2)CC1`, the Potency entry in [1], in test [2], in test [3], in test [4], in [5] and in test [6] was “inactive” throughout. Further, the Potency result in [14], in [7], in test [8], in test [15], in [16] and in [10] was “inactive” in each case. For the same compound, in test [13], the Potency entry was “inactive”. For the same compound, in test [18], the activity change, positive = activation was -30.2% [at 42.5 µM]. Moreover, the max response in test [9] was -11.7%.
With `CC(C(=O)O)c1ccc(-c2ccccc2)c(F)c1` (stereo not given), the Potency entry in [1], in test [2], in [4], in test [5], in test [6] and in [14] was “inactive” in each case. For the same compound, the Potency entry in test [7], in test [8], in test [15] and in test [10] was “inactive” throughout. In addition, in test [9], the max response is -0.192%. The results for the Potency in test [17] and in [11] were 49 µM (active) and 54.9 µM (active), respectively.
With `NC(N)=N/N=C/c1c(Cl)cccc1Cl`, the Potency entry in test [1], in [2], in test [3], in test [4], in test [5] and in test [6] was “inactive” each time. For the same compound, the Potency entry in [14], in test [7], in [8], in test [15], in test [16] and in test [10] was “inactive” each time. Besides, in test [18], the activity change, positive = activation was -17.6% [at 42.5 µM]. For the same compound, in [9], the max response was -22.8%.
`Cl/C(=C\n1cncn1)c1ccc(Cl)cc1Cl`: the Potency entry in [1], in test [2], in test [3], in test [4], in [5] and in test [6] was “inactive” throughout. Moreover, the Potency entry in test [14], in test [7], in [8], in test [15], in [16] and in [17] was “inactive” each time. Besides, the Potency entry in test [10], in test [11], in [12] and in test [13] was “inactive” throughout. Further, the activity change, positive = activation in [18] was -21.8% [at 42.5 µM]. Also, in test [9], the max response was -23.8%.
